Experiment in all cases: NCI-60 one-dose screen, 48 h (100 = growth as untreated, 0 = no growth, -100 = all killed)
One assay deals with NCI-H23 lung. The settings on record: 10 µM unless noted.
The test system of the next assay is NCI-H226 lung. The settings on record: 10 µM unless noted.
In another assay the test system is NCI-H322M lung. The following applies: 10 µM unless noted.
The test system of the next assay is HOP-62 NSCLC. The settings on record: 10 µM unless noted.
Another assay relates to NCI-H460 lung. The settings on record: 10 µM unless noted.
The test system of the next assay is HOP-92 NSCLC. The following applies: 10 µM unless noted.
Another assay relates to NCI-H522 lung. The settings on record: 10 µM.
A further assay has as its system 786-0 renal. The following applies: 10 µM unless noted.
The subject of another assay is COLO 205 colon. The settings on record: 10 µM unless noted.
In the next assay the test system is DU-145 prostate. The following applies: 10 µM unless noted.
Another assay deals with K-562 leukemia. The settings on record: 10 µM unless noted.
In a further assay the test system is MALME-3M melanoma. The settings on record: 10 µM unless noted.
For the next assay, the system named is MDA-MB-231 breast. The following applies: 10 µM unless noted.
The test system of the next assay is RXF 393 renal. The following applies: 10 µM unless noted.
The subject of another assay is SF-268 CNS. The following applies: 10 µM unless noted.
The next assay relates to SF-295 CNS. The settings on record: 10 µM unless noted.
For another assay, the system named is SF-539 CNS. The following applies: 10 µM unless noted.
A further assay deals with UACC-257 melanoma. The settings on record: 10 µM unless noted.
Another assay relates to M14 melanoma. The settings on record: 10 µM unless noted.

The panel holds about 83,000 compounds, 20% with a hit somewhere; the sample as a whole holds those more often.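 Activity criterion: percent growth below 10, measured after cells in 96-well plates were exposed to a single compound concentration for 48 hours.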 Calls of active or inactive are those of the source.

With `CC[C@H]1CN2CCc3cc(OC)c(OC)cc3C2C[C@@H]1CC1NCCc2cc(OC)c(OC)cc21` (stereo partly specified), the growth with NCI-H23 lung is -34.3% (active); in the assay with NCI-H226 lung, -25.4% (active); in the assay on NCI-H322M lung, -23.2% (active); in the assay with HOP-62 NSCLC, -29.4% (active); with NCI-H460 lung, -25.6% (active); in the assay with HOP-92 NSCLC, -17.8% (active). Further, the growth was -71.2% (active) with NCI-H522 lung; -19.6% (active) in the assay on 786-0 renal; -66.1% (active) in the assay on COLO 205 colon; -31.6% (active) with DU-145 prostate; -6.17% (active) in the assay on K-562 leukemia; -58.1% (active) in the assay on MALME-3M melanoma. Moreover, the growth was -45.5% (active) with MDA-MB-231 breast; -42.9% (active) in the assay with RXF 393 renal; -25.6% (active) in the assay with SF-268 CNS; -29.2% (active) in the assay on SF-295 CNS; -59.7% (active) in the assay on SF-539 CNS; -27.8% (active) in the assay with UACC-257 melanoma. The growth with M14 melanoma is -82.9% (active).
Regarding `Cc1ccc(-c2csc(N)n2)cc1`, the growth in the assay on NCI-H23 lung is 102% (inactive); with NCI-H226 lung, 97.4% (inactive); with NCI-H322M lung, 107% (inactive); in the assay on HOP-62 NSCLC, 110% (inactive); with NCI-H460 lung, 102% (inactive); in the assay with HOP-92 NSCLC, 70.7% (inactive). For the same compound, the growth in the assay on NCI-H522 lung is 98.8% (inactive); with 786-0 renal it was 98.3% (inactive); in the assay with COLO 205 colon it was 115% (inactive); with DU-145 prostate it was 123% (inactive); with K-562 leukemia, 94.4% (inactive); in the assay with MALME-3M melanoma it was 124% (inactive). Also, the growth was 96.6% (inactive) with MDA-MB-231 breast; 110% (inactive) in the assay with RXF 393 renal; 101% (inactive) in the assay with SF-268 CNS; 110% (inactive) in the assay on SF-295 CNS; 102% (inactive) in the assay on SF-539 CNS; 79.9% (inactive) in the assay on UACC-257 melanoma. Further, the growth with M14 melanoma was 102% (inactive).
`Cc1ccc(C2=NNC(c3sc(Cl)nc3Cl)C2)cc1` (stereo unspecified): the growth is 91% (inactive) in the assay with NCI-H23 lung; 84.7% (inactive) in the assay on NCI-H226 lung; 83.2% (inactive) with NCI-H322M lung; 107% (inactive) with HOP-62 NSCLC; 104% (inactive) in the assay with NCI-H460 lung; 115% (inactive) with HOP-92 NSCLC. Also, the growth in the assay on NCI-H522 lung is 18.1% (inactive); in the assay with 786-0 renal, 106% (inactive); with COLO 205 colon it was 99.8% (inactive); with DU-145 prostate it was 95.6% (inactive); in the assay on K-562 leukemia, 11.7% (inactive); in the assay on MALME-3M melanoma, 77.6% (inactive). In addition, the growth in the assay on MDA-MB-231 breast was 92.1% (inactive); in the assay on RXF 393 renal it was 108% (inactive); with SF-268 CNS, 98.3% (inactive); with SF-295 CNS, 101% (inactive); with SF-539 CNS, 118% (inactive); in the assay with UACC-257 melanoma it was 90.6% (inactive). Moreover, the growth in the assay with M14 melanoma is 86.5% (inactive).
As to `Oc1c(Cl)cc(Cl)c(Cl)c1Cc1c(O)c(Cl)cc(Cl)c1Cl`, the growth in the assay with NCI-H23 lung is -0.673% (active); with NCI-H226 lung, 18% (inactive); in the assay with NCI-H322M lung, -1.98% (active); in the assay with HOP-62 NSCLC, 21.5% (inactive); in the assay on NCI-H460 lung, 5.9% (active); in the assay with HOP-92 NSCLC, -21.7% (active). In addition, the growth is -3.33% (active) in the assay on NCI-H522 lung; 12.2% (inactive) in the assay with 786-0 renal; 70.3% (inactive) in the assay on COLO 205 colon; 28.2% (inactive) with DU-145 prostate; 4.84% (active) with K-562 leukemia; -21.1% (active) in the assay with MALME-3M melanoma. Further, the growth in the assay with MDA-MB-231 breast was -13.5% (active); in the assay on RXF 393 renal, 15.1% (inactive); in the assay on SF-268 CNS it was 17.5% (inactive); with SF-295 CNS it was -42.4% (active); in the assay on SF-539 CNS, 21.4% (inactive); in the assay with UACC-257 melanoma, 9.73% (active). Moreover, the growth in the assay with M14 melanoma was 16.3% (inactive).
In the case of `CSc1nc(N)c2c(n1)N(C)C=NS2(=O)=O`, the growth in the assay on NCI-H23 lung is 105% (inactive); with NCI-H226 lung, 101% (inactive); with NCI-H322M lung, 114% (inactive); in the assay with HOP-62 NSCLC, 123% (inactive); in the assay on NCI-H460 lung, 115% (inactive); in the assay with HOP-92 NSCLC it was 79.1% (inactive). Further, the growth in the assay with NCI-H522 lung is 105% (inactive); in the assay with 786-0 renal, 108% (inactive); in the assay with COLO 205 colon, 101% (inactive); in the assay with DU-145 prostate, 122% (inactive); with K-562 leukemia it was 116% (inactive); in the assay on MALME-3M melanoma, 110% (inactive). Moreover, the growth in the assay with MDA-MB-231 breast is 108% (inactive); in the assay on RXF 393 renal, 116% (inactive); in the assay on SF-268 CNS, 107% (inactive); in the assay on SF-295 CNS, 105% (inactive); in the assay with SF-539 CNS, 107% (inactive); in the assay with UACC-257 melanoma, 114% (inactive). In the assay on M14 melanoma, the growth was 106% (inactive).
Turning to `CCSc1nc(-c2ccco2)n2nc(-c3ccco3)cc2n1`, the growth with NCI-H23 lung is 93.5% (inactive); in the assay with NCI-H226 lung, 90.7% (inactive); in the assay with NCI-H322M lung it was 117% (inactive); in the assay on HOP-62 NSCLC, 100% (inactive); with NCI-H460 lung, 92.1% (inactive); in the assay with HOP-92 NSCLC, 89.6% (inactive). In addition, the growth in the assay with NCI-H522 lung was 101% (inactive); in the assay on 786-0 renal, 111% (inactive); with COLO 205 colon it was 114% (inactive); with DU-145 prostate, 118% (inactive); in the assay on K-562 leukemia it was 116% (inactive); with MALME-3M melanoma it was 116% (inactive). For the same compound, the growth in the assay with MDA-MB-231 breast is 88.1% (inactive); with RXF 393 renal it was 101% (inactive); in the assay with SF-268 CNS, 113% (inactive); in the assay with SF-295 CNS, 101% (inactive); with SF-539 CNS it was 100% (inactive); in the assay on UACC-257 melanoma, 102% (inactive). In the assay on M14 melanoma, the growth was 121% (inactive).
For `NS(=O)(=O)c1cc2c(cc1Cl)NC=NS2(=O)=O`, the growth with NCI-H23 lung was 109% (inactive); in the assay with NCI-H226 lung, 99% (inactive); in the assay on NCI-H322M lung, 98.5% (inactive); with HOP-62 NSCLC it was 98.5% (inactive); in the assay on NCI-H460 lung it was 110% (inactive); with HOP-92 NSCLC, 106% (inactive). The growth with NCI-H522 lung was 91.4% (inactive); in the assay on 786-0 renal it was 98.9% (inactive); in the assay with COLO 205 colon, 110% (inactive); in the assay on DU-145 prostate, 111% (inactive); with K-562 leukemia it was 120% (inactive); in the assay on MALME-3M melanoma it was 103% (inactive). The growth is 113% (inactive) in the assay on MDA-MB-231 breast; 121% (inactive) in the assay with RXF 393 renal; 109% (inactive) in the assay on SF-268 CNS; 104% (inactive) in the assay on SF-295 CNS; 103% (inactive) with SF-539 CNS; 104% (inactive) in the assay with UACC-257 melanoma. Further, in the assay with M14 melanoma, the growth is 96.4% (inactive).
`Cc1ncc(C(=O)Nc2ccc(CN3CCN(C)CC3)c(C(F)(F)F)c2)cc1C#Cc1cncc2ncccc12`: the growth in the assay on NCI-H23 lung was 45.7% (inactive); in the assay on NCI-H226 lung, 46.7% (inactive); in the assay on NCI-H322M lung, 51% (inactive); with HOP-62 NSCLC, 59.4% (inactive); in the assay with NCI-H460 lung it was 61% (inactive); in the assay with HOP-92 NSCLC it was 60.3% (inactive). The growth in the assay on NCI-H522 lung was 86.5% (inactive); in the assay with 786-0 renal, -85.8% (active); in the assay with COLO 205 colon, 32.2% (inactive); in the assay on DU-145 prostate, 66.9% (inactive); in the assay with K-562 leukemia it was -10.7% (active); with MALME-3M melanoma it was 0.477% (active). The growth was 21.3% (inactive) in the assay with MDA-MB-231 breast; 36.7% (inactive) in the assay with RXF 393 renal; 57.7% (inactive) with SF-268 CNS; 82.6% (inactive) in the assay on SF-295 CNS; 67% (inactive) in the assay on SF-539 CNS; 5.36% (active) in the assay with M14 melanoma.

The values above are taken from PubChem BioAssay (NCI).
